Reference: ChEMBL document CHEMBL1157539, “Thousands of chemical starting points for antimalarial lead identification” (Nature, 2010)

What follows are molecules tested on HepG2 (assay: GSK_TCMDC: Percent inhibition of human HepG2 cell line. Test compounds present at 10uM.).
Assay type: functional

SMILES | Inhibition
O=C(O)C(F)(F)F.O=[N+]([O-])c1cccc(CNCC2CCC(CNCc3cccc([N+](=O)[O-])c3)CC2)c1 (configuration not stated) | 39%
COc1cc2c(=O)c(Cc3ccc(Cl)cc3)c(C)[nH]c2cc1F | 13%
CN(C)c1ccc(-c2ccc(C(=O)NC3CCN(Cc4ccc(C(C)(C)C)cc4)CC3)s2)cc1.O=C(O)C(F)(F)F | 35%
CC(C)CNC(=O)CN1C(=O)C(c2ccccc2)(c2ccccc2)N=C1N | 15%
COCCN1CCC(N(Cc2ccc(-c3ccc(OC(F)(F)F)cc3)cc2)C(=O)Cn2c(CCc3cccc(F)c3F)cc(=O)c3ccccc32)CC1.O=C(O)C(O)C(O)C(=O)O | 100%
Cc1cc(NCCC(=O)Nc2ccccc2)nc(NCCOc2ccccc2)n1.O=C(O)C(F)(F)F | 5%
COc1ccc2ncc(F)c(CCN3CC[C@H](NC(=O)c4ccc5c(n4)NC(=O)CS5)[C@H](O)C3)c2n1.Cl | 20%
CCCCN(CCCC)CCNC(=O)c1cccc(NC(=O)N2CCc3cc(SC)c(C(F)(F)F)cc32)c1 | 15%
O=C(NCC(c1ccc(C(F)(F)F)cc1)N1CCCC1)c1cc(-c2ccncc2)c(-c2cccc(O)c2)o1.O=C(O)C(F)(F)F (configuration not stated) | 9%
Br.CC1(C)NC(N)=NC(=N)N1OCCCNC(=O)c1ccc([N+](=O)[O-])cc1 | 57%
N#Cc1cccc(Nc2nccc(NCC(O)c3cccc(C(F)(F)F)c3)n2)c1 (configuration not stated) | 4%
CCOC(=O)c1cnc2c(OC)cc(OC)c(Cl)c2c1Nc1cccc(C)c1C | 5%
